PubChem BioAssay AID1932 (Vanderbilt High Throughput Screening Facility, 2009)
Active and inactive are the calls of the source. The rule behind the calls is not given here.

Each compound was assayed against Muscarinic acetylcholine receptor M1 (Rattus norvegicus) (UniProt P08482) (assay: M1 potentiation check of M4 PAM analogs – cell-based, ACh fold-shift, calcium mobilization, selectivity assay for M4 PAM project, SAR follow-up (AID 1932)). Details: rM1-expressing cells, ACh CRC fold-shift; series mostly up to 1 µM; ACh response, % max: at the top concentration.
Muscarinic acetylcholine receptor M1 (Rattus norvegicus), sequence (P08482 whole entry, looked up): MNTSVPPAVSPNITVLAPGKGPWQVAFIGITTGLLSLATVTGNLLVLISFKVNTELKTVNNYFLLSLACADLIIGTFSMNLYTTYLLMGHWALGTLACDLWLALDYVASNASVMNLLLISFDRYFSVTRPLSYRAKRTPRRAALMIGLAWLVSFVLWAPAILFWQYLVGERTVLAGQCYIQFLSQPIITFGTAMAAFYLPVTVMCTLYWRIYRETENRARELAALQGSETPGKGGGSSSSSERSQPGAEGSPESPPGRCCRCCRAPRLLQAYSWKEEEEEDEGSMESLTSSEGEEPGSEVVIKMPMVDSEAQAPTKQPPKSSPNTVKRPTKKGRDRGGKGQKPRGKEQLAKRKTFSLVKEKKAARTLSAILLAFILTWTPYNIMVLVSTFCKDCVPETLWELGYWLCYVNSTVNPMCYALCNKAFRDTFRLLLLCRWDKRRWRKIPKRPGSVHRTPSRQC

Compound | ACh response, % max
COc1ccc(CNC(=O)c2sc3nc(OCc4ccncc4)cc(C)c3c2N)cc1 | 96.3 (inactive)
Cc1cc(OCc2ccncc2)nc2sc(C(=O)NCc3cc(F)ccc3F)c(N)c12 | 92.8 (inactive)
Cc1cc(OCc2ccncc2)nc2sc(C(=O)NCc3cccc(F)c3F)c(N)c12 | 92.3 (inactive)
Cc1cc(OCCN2CCOCC2)nc2sc(C(=O)NC(C)(C)C)c(N)c12 | 93.7 (inactive)
